# Screens deposited in PubChem BioAssay by National Center for Advancing Translational Sciences (NCATS).
# Compounds with a hit are over-represented: about 19% of the library has one in this group of screens.
# S-ASM inh – human S-ASM enzyme inhibition; P17405; placental ASM, HMU-PC fluorogenic substrate, 60 min; Potency, µM (highest dose often 57.5 µM), for the others: at the top dose activity change, negative = inhibition, actives largely listed as inhibitors; hit rate 0.006% among 340,000; note: potency is the fitted concentration of half-maximal effect
# Target sequence (P17405 47-631 limits assumed): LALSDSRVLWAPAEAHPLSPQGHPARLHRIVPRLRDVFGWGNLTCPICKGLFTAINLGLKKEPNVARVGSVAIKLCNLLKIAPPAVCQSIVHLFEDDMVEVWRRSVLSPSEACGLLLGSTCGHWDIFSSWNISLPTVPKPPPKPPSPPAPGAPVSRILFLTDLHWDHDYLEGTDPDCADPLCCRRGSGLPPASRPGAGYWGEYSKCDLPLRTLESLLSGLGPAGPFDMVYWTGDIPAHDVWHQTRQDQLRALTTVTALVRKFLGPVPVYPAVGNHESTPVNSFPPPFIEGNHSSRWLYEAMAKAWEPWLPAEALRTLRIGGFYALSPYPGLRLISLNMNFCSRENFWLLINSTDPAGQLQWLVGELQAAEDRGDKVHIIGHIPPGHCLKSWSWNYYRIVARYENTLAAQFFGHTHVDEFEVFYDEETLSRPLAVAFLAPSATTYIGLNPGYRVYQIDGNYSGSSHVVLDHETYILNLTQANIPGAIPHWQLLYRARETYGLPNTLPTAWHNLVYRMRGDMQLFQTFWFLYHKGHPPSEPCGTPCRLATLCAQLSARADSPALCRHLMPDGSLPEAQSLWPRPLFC
#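 Human placenta-derived ASM enzyme was preincubated with compound for 10 minutes at room temperature, then given fluorogenic substrate HMU-PC0 (9 uM final) for 60 minutes at 37 °C; a pH 10 stop preceded fluorescence reading at Ex 386/Em 447 nm.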
# TGFb SMAD3 inh – inhibitors of TGF-b signaling; HepG2 CAGA-GFP TGF-b/SMAD3 reporter, GFP fluorescence, 18 h; TGF-beta stimulated, 500 pg/mL final; Potency, µM (series often up to 46.1 µM), without a hit: at the highest dose activity, negative = inhibition, actives largely listed as inhibitors; hit rate 1.2% among 410,000; note: potency is the fitted concentration of half-maximal effect; % is set by controls: 0 for no effect and ±100 for the full control effect; nearly all actives have a fitted effect of over 65% in size
#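 HEPG2 CAGA-GFP, 1000 cells/well; 2 h settle, 37 C; cpd via pin tool; TGF-b 500 pg/mL final; 18 h, 37 C; GFP imaging ex488/em500-530; %Activity normalised to -TGF-b and +DMSO controls; CRC fit, curve class.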
# IL-1B inflam inh – blocks inflammasome-driven IL-1 beta release. THP-1 LPS/ATP IL-1B secretion, AlphaLISA, 16 h; stronger effect = lower value. activity change, % at 57.5 µM. hit rate 4.7% among 360,000; in the data active = activity change below about -50%; inconclusive = mostly about -30% to -49%; note: % is set by controls: 0 for no effect and ±100 for the full control effect
#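 THP-1 cells pretreated 1 hr with compounds (up to 57.5 uM final), then stimulated with LPS (250 ng/mL final) plus ATP (1.25 mM final); secreted IL-1B measured by AlphaLISA after 16 hr, decreased signal indicating inhibition.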
# HepG2 tox – kills HepG2 cells in TGF-b inhibitor counter-screen; AID 588856; hit rate 0.76% among 410,000; HepG2 CAGA-GFP viability, ATP luminescence, 18 h; Potency, µM (titrated, usually from 46.1 µM), inactives show top-dose activity change, negative = cytotoxicity, usual class: cytotoxic; note: potency is the fitted concentration of half-maximal effect
#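 HepG2 CAGA-GFP cells (1000/well, DMEM with 1% FBS) received compound, then TGF-beta at 500 pg/mL final, and were incubated 18 hours at 37 degrees C. Viability was read by CellTiter-Glo luminescence. Media-only wells were set as complete cell-killing and DMSO as no toxicity.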
# TDP1 cell CPT – growth inhibition of DT40 Tdp1-/-;hTDP1 cells with camptothecin (screen for TDP1 inhibitors); chicken DT40 Tdp1-/-;hTDP1 cells + 20 nM CPT, ATP luminescence, 48 h; AID 686979; hit rate 12% among 420,000; Potency, µM (series often up to 46.2 µM), without a hit: at the top dose activity change, negative = growth inhibition, actives largely listed as inhibitors; note: potency is the fitted concentration of half-maximal effect; % is set by controls: 0 for no effect and ±100 for the full control effect; nearly all actives have a fitted effect of over 55% in size
#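 Cell growth measured by CellTiter-Glo luminescence after a minimum 48 h, 37 C compound exposure with 20 nM CPT in Tdp1-knockout DT40 cells stably expressing hTDP1, seeded 400/well; qHTS titration format.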
# DT40 TDP1 no CPT – qHTS for Inhibitors of human tyrosyl-DNA phosphodiesterase 1 (TDP1): qHTS in cells in absence of CPT; DT40 Tdp1-/- hTDP1 cells, no CPT, ATP luminescence, 48 h; Potency, µM (doses to about 46.2 µM), without a hit: at the highest dose activity change, negative = growth inhibition, most hits filed as inhibitors; hit rate 15% among 420,000; note: potency is the fitted concentration of half-maximal effect; % is set by controls: 0 for no effect and ±100 for the full control effect; nearly all actives have a fitted effect of over 55% in size
#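 Cells were dispensed at 400 per well, compounds added by pin tool, plates incubated ≥48 hr at 37 °C, then CellTiter-Glo added for 30 min at room temperature before luminescence reading. Line: DT40 Tdp1-/- complemented with hTDP1; camptothecin omitted.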
# An asterisk follows results filed as active; ? = inconclusive; . = no result shown. Unless noted, calls come from the whole dose curve; as a rule, active = well fitted curve in the direction sought with a large enough effect; inconclusive = small, poorly fitted or top-dose-only effect, or another doubt; inactive = no such curve, though single readings can be large; an effect the other way counts as inactive or inconclusive.
SMILES,S-ASM inh,TGFb SMAD3 inh,IL-1B inflam inh,HepG2 tox,TDP1 cell CPT,DT40 TDP1 no CPT
CC(=O)N1CCc2cc(NC(=O)C3(C)CCN3CCc3ccccc3)ccc21 (stereo unspecified),.,-15%,-6,-24%,21µM*,21µM*
CCN(CC)c1nc(C#N)nc(N2CCOCC2)n1,.,-2%,.,-17%,10µM*,10µM*
Cc1ccc(C(=O)N/C(=C\c2cccs2)C(=O)N2CCN(C)CC2)cc1C,1%,-7%,0,-2%,-3%,5%
Cc1cn([C@H]2C[C@H](O)[C@@H](CCC(=O)NCc3ccco3)O2)c(=O)[nH]c1=O,23%,?,0,-1%,-4%,-19%
O=C(c1ccccc1)c1ccccc1NC(=O)C1CCCN1Cc1ccccc1 (stereo unspecified),-1%,-22%,-6,-19%,?,?
COc1cccc(C(=O)/C(C#N)=N/Nc2cccc(-c3ccnc(C)n3)c2)c1,-5%,-25%,0,-56%,?,21µM*
O=C(NCc1ccco1)C1CCN(C(=O)c2cc3sccc3n2Cc2ccc(Cl)cc2)CC1,-3%,?,-87*,-33%,18µM*,?
Cc1ccc(O)c(Nc2nc(-c3ccccc3)nc3ccccc23)c1,6%,12%,-20,0%,-11%,-4%
Cc1cc(NC(=O)CSc2nc3cc(Cl)ccc3o2)no1,0%,1%,46,-11%,4.6µM*,2.6µM*
Cc1cc(NC(=O)CSc2nc(-c3ccc(Cl)cc3)cs2)no1,-2%,1%,-18,-7%,-11%,-14%
CCC(c1nnnn1Cc1ccco1)N(Cc1ccccc1OC)Cc1cc2cc(C)ccc2[nH]c1=O (stereo unspecified),-12%,4%,-12,6%,?,23µM*
Cc1ccc(NS(=O)(=O)c2ccc(-c3cnc(C4CC4)o3)cc2)cc1N(C)C,.,10µM*,.,-32%,1µM*,0.73µM*
Cc1ccc(C(=O)Nc2ccc3nccnc3c2)cc1,39%,?,-28,9%,?,16µM*
COc1ccc(N2CCN(C(=O)c3cc(C4CC4)nn3-c3ccccc3)CC2)cc1,-3%,-4%,5,-7%,?,?
CC(=O)Nc1ccc(SCC(=O)Nc2ccc3c(c2)OCCO3)cc1,5%,4%,-16,3.5µM*,-10%,?
O=C(N[C@@H]1c2ccccc2C2(CCN(C(=O)c3cc4ccccc4oc3=O)CC2)[C@H]1O)c1cccnc1,.,.,.,.,-1%,-6%
CC(C)(C)SCCNC(=O)c1ccc(CN2CCc3ccccc3C2)cc1,5%,-3%,-1,-11%,?,?
Cc1c(C)n(Cc2ccccc2)c2ccc(C(=O)OCCN(C)C)cc12,-8%,?,-26,-52%,?,12µM*
C[n+]1ccn(CC(=O)c2cc(C(C)(C)C)c(O)c(C(C)(C)C)c2)c1,1%,-9%,?,-17%,?,?
Cc1ccc(CNC(=O)CCc2c(C)nc3c(-c4ccc(F)cc4)c(C)nn3c2C)cc1,.,-9%,.,-1%,-14%,-4%
COCC(C)N1CC(O)=C(c2nc(-c3ccc(Cl)cc3)cs2)C1=N (stereo unspecified),-1%,-2%,-53*,-14%,-27%,-28%
Cc1cccc(NC(=O)Cn2c(=O)ccc3cc(S(=O)(=O)N4CCCC4)ccc32)c1C,.,-5%,.,-26%,?,16µM*
COc1cc(CC(=O)OCC(=O)N2CC(C)CC(C)C2)cc(OC)c1OC (stereo unspecified),-5%,0%,34,-1%,?,?
CCN(CC)C(=O)C1=C(C)N(CCCOC)C(=O)C(CC(=O)NCC2CCCCC2)C1 (stereo unspecified),.,16%,9,2%,-15%,-22%
